Assay [1] in a line: APR_HepG2_NuclearSize_24hr: Apredica 24-hour HepG2 Assay for Nuclear Size (AID 2282907). As to conditions: high-content imaging, actives raise or lower the signal. The essentials: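 After fixation and permeabilization, 24-hr-treated HepG2 cells were stained with Hoechst 33342 and imaged on an ArrayScan (20x). Doses spanned 0.39–200 uM in duplicate. Nuclear diameter changes in either direction were fitted relative to 0.5% DMSO controls.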

The nature of assay [2]: APR_HepG2_CellLoss_24hr: Apredica 24-hour HepG2 Assay for Cell Loss (AID 2282908).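 As to AC50: fit in both directions so a hit may be cell loss or gain.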 As to conditions: high-content imaging. The essentials: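 Duplicate wells received compound at ten concentrations (0.39–200 uM; final DMSO 0.5% v/v). After fixation with formaldehyde, nuclei stained with Hoechst 33342 were imaged at 20x. Loss or gain of cell count was fitted relative to DMSO controls.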

Assay [3] is described as follows: APR_HepG2_MicrotubuleCSK_24hr: Apredica 24-hour HepG2 Assay for Microtubule CSK Stabilty (AID 2282909). Conditions: HepG2 microtubule cytoskeleton imaging, actives raise or lower the signal. In a few lines:
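Microtubule stability is scored from tubulin immunofluorescence in fixed HepG2 cells imaged at 20x. Cells receive ten compound concentrations up to 200 uM for 24 h; taxol and DMSO serve as positive and negative controls.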

Assay [4] can be described thus: APR_HepG2_MitoticArrest_24hr: Apredica 24-hour HepG2 Assay for Mitotic Arrest (AID 2282910). As to conditions: high-content imaging, actives raise or lower the signal. The essentials: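 High-content imaging of fixed HepG2 cells labeled with Hoechst 33342 and anti-phospho-histone H3, after 24 h treatment. Ten concentrations 0.39 to 200 uM in duplicate, final DMSO 0.5%; changes fitted both directions relative to DMSO.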

A short description of assay [5]: APR_HepG2_MitoMembPot_24hr: Apredica 24-hour HepG2 Assay for Mitochondrial Membrane Potential (AID 2282911). Conditions: imaging, actives raise or lower the signal. The essentials:
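HepG2 cells exposed 24 h to 0.39–200 uM compounds in duplicate, 0.5% v/v DMSO final. MitoTracker Red CMXRos 250 nM loaded 30 min before formaldehyde fixation; high-content imaging at 20x, bidirectional fit versus DMSO.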

Assay [6] in a line: APR_HepG2_MitoMass_24hr: Apredica 24-hour HepG2 Assay for Mitochondrial Mass (AID 2282912). As to conditions: high-content imaging, actives raise or lower the signal. In a few lines: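 Readout: fluorescence of MitoTracker Red CMXRos (250 nM, added 30 min pre-fixation) in fixed HepG2 cells imaged by HCS. Exposure lasted 24 hr at 0.39–200 uM; increases and decreases were both fitted relative to DMSO.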

Assay [7] in a line: APR_HepG2_p53Act_24hr: Apredica 24-hour HepG2 Assay for p53 Activation (AID 2282913).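 Also: p53 protein immunofluorescence averaged per cell in HepG2 with Hoechst nuclei.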 As to conditions: high-content imaging, actives raise or lower the signal. The essentials:
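HepG2 cells exposed 24 h to compounds at 0.39–200 uM in duplicate, 0.5% v/v DMSO final; fixed, permeabilized, stained with anti-p53 antibody and Hoechst 33342; fluorescence imaging; bidirectional curve fit versus DMSO.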

Assay [8] in a line: APR_HepG2_CellCycleArrest_72hr: Apredica 72-hour HepG2 Assay for Cell Cycle Arrest (AID 2282914). Conditions: high-content imaging, actives raise or lower the signal. The essentials: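 HepG2 cells exposed 72 h in duplicate to 0.39–200 uM compound, 0.5% DMSO final. Formaldehyde-fixed, Hoechst 33342-stained nuclei imaged at 20x, six fields per well; DNA content per valid cell quantified by cell-cycle image analysis, bidirectional fit versus DMSO.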

Assay [9] in a line: APR_HepG2_P-H2AX_72hr: Apredica 72-hour HepG2 Assay for H2AX Phosphorylation (AID 2282916).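 Also: phospho-histone H2A.x immunostain intensity per cell marking DNA damage.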 Conditions: imaging, actives raise or lower the signal. In a few lines: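 Phospho-H2A.x imaging endpoint in HepG2 after 72 hr compound exposure (0.39–200 uM, duplicate wells). Activity derived by bidirectional curve fitting with DMSO as baseline.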
A short description of assay [10]: APR_HepG2_MitoMembPot_72hr: Apredica 72-hour HepG2 Assay for Mitochondrial Membrane Potential (AID 2282917). Conditions: imaging, actives raise or lower the signal. In a few lines: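 Membrane potential read by MitoTracker Red CMXRos (250 nM, 30 min, pre-fixation) fluorescence imaging of HepG2 after 72 hr exposure. Ten concentrations, 0.39–200 uM, duplicate wells, 0.5% DMSO; fitted in both directions against DMSO baseline.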

Assay [11] is described as follows: APR_HepG2_MitoticArrest_72hr: Apredica 72-hour HepG2 Assay for Mitotic Arrest (AID 2282918). Conditions: high-content imaging, actives raise or lower the signal. The essentials: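 HepG2 cells treated 72 h at 0.39–200 uM, 0.5% DMSO final; formaldehyde-fixed, stained with Hoechst 33342 and phospho-histone H3 antibody, imaged by high-content fluorescence; bidirectional fit versus DMSO.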

A short description of assay [12]: APR_HepG2_MicrotubuleCSK_72hr: Apredica 72-hour HepG2 Assay for Microtubule CSK Stabilty (AID 2282919). Conditions: HepG2 microtubule cytoskeleton, high-content imaging, actives raise or lower the signal. The essentials:
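High-content imaging of alpha-tubulin staining in fixed HepG2 cells after 72 hr treatment with ten concentrations from 0.39 to 200 uM (0.5% DMSO). Fitting was bidirectional against DMSO; taxol served as positive control.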

Assay [13] in a line: APR_HepG2_P-H2AX_24hr: Apredica 24-hour HepG2 Assay for H2AX Phosphorylation (AID 2282920). As to conditions: high-content imaging, actives raise or lower the signal. The essentials:
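HepG2 cells dosed 24 h at 0.39–200 uM (10 points, duplicate, 0.5% DMSO final). Formaldehyde-fixed and permeabilized, then immunostained for phospho-H2A.x with Hoechst. Fluorescence quantified by high-content imaging, fitted bidirectionally versus DMSO.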

Assay [14] is described as follows: APR_HepG2_StressKinase_72hr: Apredica 72-hour HepG2 Assay for Stress Kinase (AID 2282921). As to conditions: HepG2 stress kinase (phospho-c-Jun) imaging, actives raise or lower the signal. The essentials:
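Stress kinase signal reflects nuclear phospho-c-Jun staining in fixed, permeabilized cells exposed 72 h to compound at 0.39–200 uM; DMSO-normalized, fitted for increases or decreases.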

Assay [15] in a line: APR_HepG2_StressKinase_24hr: Apredica 24-hour HepG2 Assay for Stress Kinase (AID 2282922). Conditions: HepG2 stress kinase (phospho-c-Jun) imaging, actives raise or lower the signal. In a few lines:
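High-content imaging of phospho-c-Jun immunofluorescence in fixed, permeabilized HepG2 cells after 24 h dosing. Ten concentrations, 0.39 to 200 uM, run in duplicate at 0.5% v/v DMSO; gain or loss of signal versus DMSO.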

A short description of assay [16]: APR_HepG2_MitoMass_72hr: Apredica 72-hour HepG2 Assay for Mitochondrial Mass (AID 2282924).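 Also: MitoTracker Red CMXRos stain intensity per cell imaged as mitochondrial mass.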 As to conditions: high-content imaging, actives raise or lower the signal. The essentials: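 Readout is imaged MitoTracker Red (250 nM, 30 min, pre-fixation) signal, fitted bidirectionally against DMSO baseline. Human HepG2 liver cells received compound 0.39–200 uM in duplicate for 72 hr, final DMSO 0.5%.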

Assay [17] can be described thus: APR_HepG2_NuclearSize_72hr: Apredica 72-hour HepG2 Assay for Nuclear Size (AID 2282925). As to conditions: high-content imaging, actives raise or lower the signal. In a few lines:
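Nuclear size was read by high-content imaging of Hoechst 33342 stain after formaldehyde fixation. Compounds ran 72 h on HepG2 at 0.39 to 200 uM, with final DMSO 0.5% v/v. Curves fitted both directions relative to DMSO control.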

A short description of assay [18]: APR_HepG2_CellLoss_72hr: Apredica 72-hour HepG2 Assay for Cell Loss (AID 2282915). Conditions: high-content imaging. In a few lines: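 Cell number comes from Hoechst 33342-labelled nuclei, imaged at 20x after 3.7% formaldehyde fixation. Dosing was 0.39–200 uM, ten concentrations in duplicate, 0.5% DMSO final, for 72 h. Bidirectional fit relative to DMSO baseline.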

A short description of assay [19]: APR_HepG2_StressKinase_1hr: Apredica 1-hour HepG2 Assay for Stress Kinase (AID 2282906). Conditions: HepG2 stress kinase (phospho-c-Jun) imaging, actives raise or lower the signal. The essentials: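 High-content imaging of phospho-c-Jun immunostaining (with Hoechst nuclear identification) after a 1 h exposure of HepG2 cells to 10 concentrations from 0.39 to 200 uM, final DMSO 0.5%. Fitted bidirectionally against DMSO.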

A short description of assay [20]: APR_HepG2_p53Act_72hr: Apredica 72-hour HepG2 Assay for p53 Activation (AID 2282923).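 Also: average cellular p53 protein immunofluorescence intensity in HepG2 cells.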 As to conditions: high-content imaging, actives raise or lower the signal. In a few lines: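 Fixed-cell p53 staining (sheep primary, Cy5 secondary) measured by fluorescence imaging following 72 hr treatment at 0.39–200 uM in 0.5% DMSO; DMSO served as negative control and baseline.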

By AC50 is commonly meant the concentration at which the activity in the assay is half-maximal.

Active and inactive are the calls of the source. The calls were made as follows: active = hit-call score of the fitted dose curve at least 0.9, where 1 is the maximum; inactive = score below 0.9.

Turning to `CCOP(=S)(OCC)SCSC(C)(C)C`, the call in assay [1], in assay [2], in [3], in [4], in assay [6] and in assay [7] was inactive. In addition, the call in [8], in assay [9], in [10], in assay [11], in assay [12] and in [13] was inactive. The result in assay [14], in assay [15], in [16] and in assay [17] was inactive. In addition, the AC50 in [5] was 0.0494 µM (active).
For `Oc1ccc(Cl)cc1Cl`, the compound was classed as inactive in assay [1], in [2], in assay [3], in assay [4], in [5] and in assay [6]. Moreover, the compound was called inactive in assay [7], in assay [8], in assay [18], in [9], in [10] and in assay [11]. Moreover, the call in [12], in [13], in [14], in assay [15], in [16] and in assay [17] was inactive.
`CCSC(=O)N(CC)C1CCCCC1`: the compound was classed as inactive in assay [19], in [1], in assay [2], in assay [3], in assay [4] and in [5]. Moreover, the compound was classed as inactive in assay [6], in assay [18], in [9], in assay [10], in assay [12] and in [13]. The compound was classed as inactive in assay [14], in assay [15], in assay [16] and in assay [17].
In the case of `CC(C)C(=O)OCC(C)(C)C(OC(=O)C(C)C)C(C)C` (stereo not given), the outcome in assay [1], in assay [2], in assay [3], in assay [4], in assay [5] and in assay [6] was inactive. Besides, the result in assay [7], in assay [18], in assay [9], in assay [10], in assay [11] and in [12] was inactive. Besides, the call in assay [13], in assay [14], in [15], in assay [20], in assay [16] and in assay [17] was inactive.
On to `CO/C=C(/C(=O)OC)c1ccccc1COc1cccc(C(F)(F)F)n1`, for which the outcome in assay [1], in [3], in assay [6], in assay [7], in assay [8] and in assay [10] was inactive. For the same compound, the compound was classed as inactive in assay [12], in [13], in assay [14], in assay [15] and in assay [17]. Further, the AC50 in assay [2] is 9.73 µM (active); in assay [4], 16.8 µM (active); in assay [5], 16.4 µM (active); in assay [9], 20.5 µM (active); in assay [20] it was 26.9 µM (active); in assay [16] it was 0.638 µM (active).
Regarding `COc1ccc(O)c(C(C)(C)C)c1`, the result in assay [1], in assay [2], in assay [3], in [4], in assay [5] and in assay [6] was inactive. Further, the compound was classed as inactive in assay [7], in assay [18], in assay [9], in assay [10], in assay [12] and in assay [13]. Moreover, the call in assay [14], in assay [15], in [20], in [16] and in [17] was inactive.
Take `CCCCCCCCCC[N+](C)(C)CCCCCCCCCC`: the outcome in assay [1], in assay [6], in assay [7], in assay [14], in assay [15] and in assay [17] was inactive. Further, the half-maximal activity concentration (AC50) in assay [2] was 4.36 µM (active); in assay [3] it was 10.9 µM (active); in assay [4], 4.34 µM (active); in [5], 26 µM (active); in assay [8], 48.2 µM (active); in assay [9], 5.55 µM (active). The AC50 in assay [10] was 41.2 µM (active); in [11], 3.61 µM (active); in [12], 15.6 µM (active); in assay [13], 6.27 µM (active); in [16], 3.13 µM (active).

The record behind these values is PubChem BioAssay (EPA / NIEHS).
